STAT1 blocker: STAT1 signaling inhibitors, primary screen, cell-based, HTS, luciferase reporter; hit rate 0.35% among 200,000; NIH 3T3 STAT1-luciferase reporter, IFN-gamma, luminescence; inhibition, % at 5.5 µM;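 active = inhibition above a set limit, the mean inhibition across all tested compounds plus 3 SD, cut at about 34% in these data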;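 also: 0% = IFN-gamma with DMSO and 100% = IFN-gamma with 300 µM nifuroxazide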
TRAIL sens C8: viability loss with TRAIL in NB7+C8 cells, primary screen, TRAIL sensitizer project, cell-based, ATPlite luminescence; inhibition (viability loss, TRAIL sensitization), % at 10 µM; hit rate 1% among 360,000; AID 624354, 2012;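 active = compounds causing at least 50% loss of cell viability in the single-dose screen, relative to plate controls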
HSP90 refold inh: HSP90 inhibitors, primary screen, cell lysate, luminescence | inhibition, % at 5.6 µM | hit rate 0.91% among 290,000 | Rabbit reticulocyte lysate, luciferase refolding luminescence, 3 h | Heat shock protein HSP 90 (rabbit reticulocyte lysate; luciferase refolding);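 active = inhibition above the screen-wide mean plus 3 SD, computed separately per campaign, cut at about 16% in these data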;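 also: 0% = DMSO wells and 100% = 60 µM geldanamycin wells; inhibitors lower the luminescence because luciferase stays unfolded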
HSF1 inhib: HSF1 inhibitors in luciferase reporter cells, primary screen, cell-based, NIH3T3, luminescence | NIH3T3-HGL HSE-luciferase, MG132-induced, luminescence 8 h; stronger effect = lower value | activity change, negative = inhibition, % at 7.5 µM (by protocol) | hit rate 0.77% among 300,000;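 active = more than half of replicate wells show activity change below -50%, luminescence cut by over half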;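 also: luciferase reports HSF-1 transcriptional activity via heat shock element; 0% = median of DMSO wells and -100% = zero luminescence signal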
PPC-1+TRAIL kill: compounds killing PPC-1 cancer cells with TRAIL present, primary screen, TRAIL potentiator project, ATPLite luminescence, uHTS; PPC-1 cells + TRAIL, ATPLite viability luminescence; cell killing (% activity), % at 4 µM or 5 µM; hit rate 0.41% among 220,000;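 active = cell killing above 50% in the first pass at 4 µM, then a duplicate retest at 5 µM averaging 50% or more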;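 also: plate controls were cells with TRAIL plus DMSO for no effect and medium-only wells lacking cells for full effect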
STAT3 inh: IL-6 driven STAT3 reporter inhibitors, primary screen, U3A cells, luciferase, luminescence, MLSCN library | IL-6 STAT3-luciferase reporter; host cell line lacks STAT1 | inhibition, % at 5.5 µM | hit rate 0.89% among 190,000;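 active = inhibition above the mean inhibition across all screened compounds plus 3 SD, cut at about 44% in these data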;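 also: 0% = DMSO only wells and 100% = 100 µM nifuroxazide control wells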
* = called active by the depositor; . = no result given. Rows were chosen to be rich in hits. Some 2.4% of all compounds tested hit in one or more screens of this group.

SMILES	STAT1 blocker	TRAIL sens C8	HSP90 refold inh	HSF1 inhib	PPC-1+TRAIL kill	STAT3 inh
OC1/C(=C/c2ccccc2F)N2CCC1CC2 (stereo not drawn)	-13	-2	2	-8	12	2
CC12CCC3C(CCC4(O)CC(O)CCC34C=O)C1(O)CCC2C1=CC(=O)OC1 (stereo not drawn)	.	69*	.	.	.	.
CC12CC[C@H]3[C@@H](CCC4(O)C[C@H](O)CCC34/C=N/NC(=O)c3ccccc3Cl)C1(O)CCC2C1=CC(=O)OC1 (stereo partly drawn)	.	8	3	-5	3	.
CCNC(=S)N(C)CCc1cc2c(c(OC)c1C=C1C(=O)N(C)C(=O)N(C)C1=O)OCO2	.	-1	6	-85*	6	.
CCOC(=O)[C@]12Cc3cc(Cl)ccc3[C@H]1N(C1CCCCC1)C(=O)c1ccccc12	.	96*	.	.	.	.
CCOC(=O)[C@]12Cc3cc(Cl)ccc3[C@H]1N(C)C(=O)c1ccccc12	.	7	.	.	.	.
COc1ccc(C2=CC(c3ccc(OC)c(OC)c3)c3c(c4ccccc4oc3=O)O2)cc1OC (stereo not drawn)	.	21	4	-56*	20	.
CCCCN=C[C@]12CCC(O)CC1(O)CCC1[C@@H]2CC[C@]2(C)[C@H](C3C=CC(=O)O3)CCC12O (stereo partly drawn)	.	42	1	-11	.	.
COC(=O)C1=C(c2ccc3ccccc3c2)C[C@@H]2CC[C@H]1N2C	.	-2	.	.	.	.
C[C@]12CC[C@H]3[C@@H](CC[C@]4(O)C[C@@H](O)CC[C@]34C=O)[C@@]1(O)CC[C@@H]2C1=CC(=O)OC1	.	61*	.	.	.	.
Cc1ccc(N2C(=O)NC(=O)/C(=C/c3cnn(-c4ccc(C)cc4)c3)C2=O)cc1	-12	-5	0	-70*	20	-4
CC(C)(C)n1cc(C(=O)c2ccccc2OCCCF)cn1	.	-1	-4	1	.	.
CC1CN1P(=O)(Oc1ccccc1)N1CC1C (stereo not drawn)	.	-7	.	.	.	.
COc1cc(O)c2c(c1)/C=C/C[C@H](O)[C@H](O)C(=O)CCC[C@H](C)OC2=O	.	3	.	.	.	.
C[C@]12CCC3C(CCC4=CC(O)CC[C@@]43/C=N/O)C1(O)CCC2C1=CC(=O)OC1 (stereo partly drawn)	.	52*	-2	0	.	.
COC(=O)C1=C(c2ccc(S(C)(=O)=O)cc2)C[C@@H]2CC[C@H]1N2C(=O)NCc1cccc2ccccc12	.	7	.	3	.	.
O=C(c1ccc2c(c1)OCO2)C1CCCN(Cc2ccc(F)c(F)c2)C1 (stereo not drawn)	.	-1	1	9	.	.
COC(=O)C1=C(c2ccc(OC(F)(F)F)cc2)C[C@@H]2CC[C@H]1N2C(=O)N1CCC(C)CC1	.	-3	.	.	.	.
CCN1C[C@]2(C)CC[C@H](OC)[C@]34C2[C@H](OC(C)=O)[C@@]2(OCO[C@@]25C[C@H](OC)[C@H]2C[C@]3(O)C5[C@H]2OC)[C@@H]14	.	-3	1	5	.	.
O=C1Nc2ccccc2/C1=C/c1cnc[nH]1	-19	-8	3	38	-26	57*
COC(=O)C1=C(C(=O)OC)C2OC1c1cc3ccccc3cc12	.	-7	.	59*	.	.
Cc1ccc(OC(=O)N(C)C[C@@H]2OCc3cnnn3CCCC(=O)N([C@H](C)CO)C[C@H]2C)cc1	.	2	.	.	.	.
O=C(c1ccccc1)N1CCC2(CC1)OCCO2	.	9	-3	0	0	.
CC1=CC(O)C(O)C2(C)C1CC1OC(=O)C(O)C3C(C)C(O)C4(O)OCC13C42 (stereo not drawn)	.	0	.	.	.	.
O=C(c1ccc2c(c1)OCO2)N1CCC2(CC1)OCCO2	-6	6	0	-68*	14	7
SMILES	STAT1 blocker	TRAIL sens C8	HSP90 refold inh	HSF1 inhib	PPC-1+TRAIL kill	STAT3 inh
CCOC(=O)c1ccc(-[n+]2c(-c3ccccc3)cc(-c3ccccc3)cc2-c2ccccc2)cc1	.	.	.	16	.	.
CCOC(=O)c1cccc(-[n+]2c(-c3ccccc3)cc(-c3ccccc3)cc2-c2ccccc2)c1	.	58*	.	-5	.	.
CC12CCC3C(CCC4(O)CC(O)CCC34C=NO)C1(O)CCC2C1=COC(=O)C1 (stereo not drawn)	.	69*	.	.	.	.
CNC(=S)N(C)CCc1cc2c(c(OC)c1/C=C1/C(=O)NC(=O)N(C)C1=O)OCO2	.	-1	-5	-1	-4	.
CCOC(=O)[C@]12Cc3cc(OC)ccc3[C@H]1N(C1CCCCC1)C(=O)c1ccccc12	.	85*	.	.	.	.
COC(=O)[C@]12OC[C@]34C([C@@H](O)[C@@H]1O)[C@]1(C)CC(=O)C(O)=C(C)[C@@H]1C[C@H]3OC(=O)[C@H](O)[C@@H]24 (stereo partly drawn)	.	39	.	-69*	28	.
C=CCn1c(O)c(C(C)=NCc2cc(OC)cc(OC)c2)c(=O)[nH]c1=O	15	82*	-2	4	28	16
COC(=O)[C@@H]1[C@@H](C(=O)OC)C2(c3ccccc3-c3ccccc32)N(c2ccc(Cl)cc2)N1C#N	6	92*	10	-96*	26	0
CCN(CC)C(=O)c1ccc(NC(=O)c2c(C)noc2C)cc1	.	-7	.	.	.	.
CC(C)CN1CCN(Cc2cccc3c2OCO3)CC1CCO (stereo not drawn)	13	16	2	-2	8	7
Cn1cccc1CN1CCN(C(=O)COc2ccccc2)CC1	-2	11	-3	4	5	4
Cc1ccc(-c2cc(-c3ccc(C)cc3)[n+](-c3ccccc3)c(-c3ccc(C)cc3)c2)cc1	.	71*	.	2	.	.
C=CCOC(=O)c1ccccc1N	.	-6	.	.	.	.
Cc1ccc(-c2cc(-c3ccccc3)cc(-c3ccccc3)[n+]2-c2ccccc2)cc1	.	91*	.	-18	.	.
COc1ccc(C2C(C#N)=C(N)Oc3c2c(=O)oc2ccccc32)cc1Cn1cc([N+](=O)[O-])cn1 (stereo not drawn)	0	5	-1	1	16	10
CSc1ncc(/C=C2/C(=O)NC(=O)N(c3ccc(C)cc3)C2=O)cn1	3	-8	-3	-6	8	-8
ClCCN(CCCl)c1ccc(-n2cnc3c(Cl)ncnc32)cc1	.	86*	.	.	.	.

Source: PubChem
